# Bioassay records: PubChem, The Scripps Research Institute Molecular Screening Center
# LYPLA1 counter – LYPLA1 inhibitors, primary screen, counter-screen for PME1 inhibitor project, biochemical, fluorescence polarization, FP-Rh probe ABPP; Acyl-protein thioesterase 1 (Homo sapiens), O75608; inhibition, % at 5.9 µM; 320,000 compounds, 0.16% hits; AID 2174, 2009; recombinant LYPLA1;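 active = inhibition above the mean of all tested compounds plus 3 SD, set per campaign, cut at about 14% in these data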;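 also: inhibitors block serine hydrolase probe labeling of LYPLA1 so polarization falls; 0% = enzyme with DMSO and 100% = wells lacking LYPLA1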
# EBNA-1 inhibitor – EBNA-1 DNA-binding inhibitors, primary screen, biochemical, fluorescence polarization; 300,000 compounds, 0.34% hits; inhibition, % at 14.8 µM; AID 1950, 2009; in the data active = inhibition above about 28%
# ZTA DNA inh – ZTA (EBV) inhibition in EBNA-1 counter-screen | P03206 | inhibition, % at 11 µM | ZTA-DNA binding, fluorescence polarization | 320,000 compounds, 0.15% hits; in the data active = inhibition above about 33%
# LYPLA2 inh – LYPLA2 inhibitors, primary screen, counter-screen for PME1 inhibitor project, biochemical, fluorescence polarization, FP-Rh probe ABPP; Acyl-protein thioesterase 2 (Homo sapiens), O95372; recombinant LYPLA2; inhibition, % at 5.9 µM; 320,000 compounds, 0.38% hits;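 active = inhibition above the screen-wide mean plus 3 SD, limit set per campaign, cut at about 26% in these data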;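 also: 0% = LYPLA2 with DMSO and 100% = wells lacking LYPLA2 enzyme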
# PREPL inh – PREPL enzyme inhibitors, primary screen, biochemical, fluorescence polarization; Prolyl endopeptidase-like (Homo sapiens), Q4J6C6; inhibition, % at 5.96 µM; AID 2751, 2010; recombinant PREPL, fluorescence polarization activity-based probe; 320,000 compounds, 0.68% hits;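 also: 0% = enzyme with DMSO and 100% = wells lacking enzyme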
# ZTA inh confirm – EBV Zta binding to ZRE DNA, inhibitors, confirmation, biochemical, fluorescence polarization, triplicate. shares compounds with ZTA DNA inh. inhibition, % at 11.1 µM. 320 compounds, 30% hits. AID 2361, 2010;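 active = mean inhibition across triplicate runs above the hit threshold derived for the original primary screen, cut at about 33% in these data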;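 also: 0% = Zta with DMSO and 100% = wells lacking Zta protein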
# EBNA-1 counter – EBNA-1 DNA-binding inhibition, counter-screen for ZTA inhibitor project, biochemical, fluorescence polarization | shares compounds with ZTA DNA inh | inhibition, % at 14.8 µM | 320 tested, under 10 active | AID 2362, 2010; call rule not given here
# PREPL inh cf – human PREPL enzyme inhibitors, confirmation, biochemical, fluorescence polarization; shares compounds with PREPL inh; recombinant PREPL, fluorescence polarization activity probe; inhibition, % at 5.96 µM; 2,000 compounds, 67% hits;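 also: 0% = protein with DMSO and 100% = wells lacking protein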
# An asterisk follows results filed as active; · = not tested or not shown; + = active, no number; ! = a repeat was not active. Most compounds without a hit are left out; they make up all but 1.3% or so of the library. Rule as the data show it, unless noted: active = inhibition above about 43%; inactive = the rest.
SMILES,LYPLA1 counter,EBNA-1 inhibitor,ZTA DNA inh,LYPLA2 inh,PREPL inh,PREPL inh cf,others
O=C([O-])c1ccc(-[n+]2c(-c3ccccc3)cc(-c3ccccc3)cc2-c2ccccc2)cc1,2.4,-2.0,5.1,0.4,26.0,·,
COc1ccc2[nH]cc(CCN=C(N)N)c2c1,-1.2,-10.0,-7.8,-1.4,-2.2,·,
CCN(CC)C(=O)c1ccc(NC(=O)c2cn(-c3ccccc3)nc2-c2ccc(OC)cc2)cc1,-22.6,1.8,15.5,-25.0,-5.5,·,
O=[N+]([O-])c1ccccc1-c1cc(-c2ccccc2)cc(-c2ccccc2)[n+]1Cc1ccccc1Cl,2.4,-9.1,-35.2,2.9,51.0*,49.3*,
CCN1CCN(CC(=O)c2c(C)n(Cc3ccccc3)c3ccc(OC)cc23)CC1,-1.6,-14.2,-6.0,3.2,5.5,·,
CN(C)c1ccc(/C=C/C=C/c2sc3ccccc3[n+]2C)cc1,-22.8,32.2*,45.0*,-42.7,13.3,·,
C=CCn1c(O)c(C(C)=Nc2ccc(N(C)C)cc2)c(=O)[nH]c1=O,-4.3,58.0*,150.1*,-1.7,10.9,·,
CN(C)[C@@H]1C(=O)C(C(N)=O)=C(O)[C@@]2(O)C(=O)C3=C(O)c4c(O)cccc4[C@@](C)(O)[C@H]3[C@H](O)[C@@H]12,-3.3,30.0*!,8.2,4.3,20.8,·,
CC(=O)O[C@@H]1CC[C@]2(C)C3CC[C@]4(C)C(=O)[C@H](O)CC4C3[C@@H](OC(C)=O)C[C@H]2C1 (stereo partly specified),·,·,·,·,19.0,·,
COC(=O)C1=C(c2cccc(OCc3ccccc3)c2)C[C@@H]2CC[C@H]1N2C(=O)NCCCOC(C)C,-1.4,·,-23.7,0.9,45.9*,33.5,
C1=NCCc2c1[nH]c1ccccc21,0.7,-5.6,0.7,-7.9,22.1,·,
COC(=O)C1=C(c2ccc(OC)c(OC)c2)C[C@@H]2CC[C@H]1N2C(=O)NC1CCCCC1,1.0,·,-32.1,3.4,8.3,·,
CCN(CC)c1ccc(N=Cc2c(O)n(-c3ccccc3)c(=O)[nH]c2=O)cc1,1.4,10.4,37.9*,0.7,16.2,·,ZTA inh confirm=1.2;EBNA-1 counter=-4.2
CCOc1cc(/C=C2/C(=O)NC(=O)N(c3ccc(CC)cc3)C2=O)ccc1OC(=O)c1cccs1,0.9,9.1,1.6,-0.4,48.1*,51.6*,
Cc1ccc2c(c1)cc1c(=O)n(CC(=O)N3CCC4(CC3)OCCO4)nc(C)n12,4.5,1.3,-6.6,5.3,1.9,·,
CCOc1ccccc1-n1c(O)c(C=Nc2ccc(N(CC)CC)cc2)c(=O)[nH]c1=O,-0.9,0.5,36.9*,-1.0,11.2,·,ZTA inh confirm=5.4;EBNA-1 counter=-0.2
O=c1[nH]c2ccccc2c(=O)n1-c1ccc(Cl)cc1Cl,-0.2,2.9,34.9*,1.3,6.5,·,ZTA inh confirm=6.1;EBNA-1 counter=-2.0
CC1=C[C@@H]2c3cccc4[nH]cc(c34)C[C@H]2N(C)C1,0.6,2.8,-2.0,3.1,57.8*,43.8*,
COc1ccc2c(c1)c(C(=O)CN1CCC3(CC1)OCCO3)c(C)n2Cc1ccccc1,-1.8,-0.1,-0.9,2.2,58.0*,49.3*,
CC(C)[C@H]1C(=O)N2CCC[C@H]2[C@]2(O)O[C@](NC(=O)[C@@H]3C=C4c5cccc6[nH]cc(c56)C[C@H]4N(C)C3)(C(C)C)C(=O)N12,1.7,-1.8,-3.4,5.7,46.1*,·,
N#CCCn1cc(C(=O)Nc2ccccc2Br)c(-c2ccc3c(c2)OCCO3)n1,-1.1,-6.3,-3.0,4.2,3.1,·,
CC1=NCCc2c1[nH]c1cc(O)ccc21,6.7,-6.8,15.3,3.8,51.0*,10.2,
COC(=O)C1=C(c2cccc(Cl)c2)C[C@@H]2CC[C@H]1N2C(=O)N1CCCC1,1.8,·,7.4,0.6,3.9,·,
COc1ccc2c(c1)[nH]c1c(C)nccc12,-2.3,2.0,-1.0,5.1,-5.9,·,
CCCCOP(=O)(OCCCC)/C(C#N)=C(/C)O,-3.4,-5.8,+,-2.1,7.7,·,ZTA inh confirm=0.5;EBNA-1 counter=-7.6
SMILES,LYPLA1 counter,EBNA-1 inhibitor,ZTA DNA inh,LYPLA2 inh,PREPL inh,PREPL inh cf,others
CC(C)Cc1[nH]c(=O)c(C#N)c2c1CCC2,5.5,4.9,10.9,1.7,75.0*,66.4*,
C[C@]12CC[C@H]3[C@@H](CCC4=CC(=O)CC[C@@]43O)[C@@H]1CCC2=O,-1.2,-17.6,-13.5,6.5,12.1,·,
C[n+]1c(-c2ccccc2)sc2ccccc21,2.8,-4.9,2.8,1.8,2.5,·,
S=C=Nc1cccc(C2(N3CCCCC3)CCCCC2)c1,-3.8,-7.9,-5.0,-5.8,39.4,·,
COC(=O)C1=C(c2ccc(OC)c(OC)c2)C[C@@H]2CC[C@H]1N2C(=O)NC(C)C,0.0,·,10.4,3.9,-3.2,·,
CCC1(C(=O)c2ccccc2)C2c3ccccc3OC(=O)C21C(C)=O (stereo unspecified),0.7,-0.8,13.3,-2.4,-3.1,·,
O=[N+]([O-])c1ccc(-[n+]2c(-c3ccccc3)cc(-c3ccccc3)cc2-c2ccccc2)cc1,3.9,2.9,-8.8,3.4,43.4*,39.3,
COC(=O)C1=C(c2ccc(F)cc2F)C[C@@H]2CC[C@H]1N2C(=O)NC1Cc2ccccc2C1,1.4,·,-7.5,-2.2,0.0,·,
